# Results reported in PubChem BioAssay (NCI).
# Compounds without any hit were thinned out: in the full panel of roughly 79,000, 15% have a hit. Values without a mark were called inactive. Active and inactive are the calls of the source. Rule as the data show it: active = growth inhibition above about 70%; inactive = the rest.
# Assay: NCI Yeast Anticancer Drug Screen. Data for the sgs1 strain (AID 173);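 also: 0% = growth of vehicle-only control cultures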
# Settings: S. cerevisiae sgs1 mutant, stronger effect = higher value
# Experimental: Growth inhibition of yeast strains with defined genetic alterations is measured as a screen for potential anti-cancer activity. Selected strains with alterations in DNA damage repair or cell cycle control were exposed to compounds and growth inhibition was measured relative to vehicle treated controls. The strain used in this assay is sgs1
SMILES,growth inhibition (at 1.2 µM),growth inhibition (at 3.7 µM),growth inhibition (at 11.0 µM),growth inhibition (at 33.0 µM),growth inhibition (at 100.0 µM)
Cc1cccc(C(C)(C)C)c1NC(=O)C(C#N)C1=C(Cl)C(=O)c2ccccc2C1=O (stereo not given),-2%,9%,45%,98% (active),97% (active)
CN(C)CCNc1ccc2ncnc3c2c1C(=O)c1ccccc1-3,9%,8%,24%,54%,61%
COc1ccc(/C=C2\NC(=S)N(/C=C3\C(=O)Oc4ccccc4C3=O)C2=O)cc1,0%,2%,2%,20%,35%
CNC(=O)OCc1c(COC(=O)NC)c(-c2ccc(Cl)cc2)n2c1CCC2,-11%,-28%,-41%,-23%,89% (active)
C#CCN(Cc1ccc2nc(N)[nH]c(=O)c2c1)c1ccc(C(=O)NC(CCC(=O)O)C(=O)O)cc1 (stereo not given),24%,35%,36%,64%,75% (active)
O=[N+]([O-])c1cc(S(=O)(=O)Nc2ccccc2)ccc1Nc1ccccc1,0%,-8%,91% (active),91% (active),83% (active)
CC1=C(C(=O)NCc2ccccc2)C(c2ccccc2)C(C(=O)NCc2ccccc2)=C(C)N1,-1%,-2%,5%,40%,93% (active)
OCc1ccccc1Cc1ccccc1,0%,2%,2%,1%,-1%
